These results are taken from PubChem BioAssay (NCI).

SMILES strings stand for the structures. The panel holds about 83,000 compounds, 20% with a hit somewhere; the sample as a whole holds those more often.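 Activity criterion: percent growth below 10, measured after cells in 96-well plates were exposed to a single compound concentration for 48 hours.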 A number with no mark means an inactive call. Calls of active or inactive are those of the source.

Holding throughout (experiment): NCI-60 one-dose screen, 48 h (100 = growth as untreated, 0 = no growth, -100 = all killed)
For experiment [1], the system named is HCT-15 colon. The note with it: 10 µM unless noted.
In experiment [2] the test system is HT29 colon. The note with it: 10 µM unless noted.
In experiment [3] the test system is U251 CNS. Particulars: 10 µM unless noted.
The test system of experiment [4] is PC-3 prostate. The note with it: 10 µM unless noted.
For experiment [5], the system named is SK-MEL-5 melanoma. Particulars: 10 µM unless noted.
Experiment [6] relates to UACC-62 melanoma. Particulars: 10 µM unless noted.
The subject of experiment [7] is LOX IMVI melanoma. The note with it: 10 µM unless noted.
Experiment [8] relates to SK-MEL-28 melanoma. Particulars: 10 µM unless noted.
Experiment [9] has as its system SK-MEL-2 melanoma. Particulars: 10 µM unless noted.
Experiment [10] deals with EKVX NSCLC. Particulars: 10 µM unless noted.
Experiment [11] concerns SN12C renal. The note with it: 10 µM unless noted.
Experiment [12] has as its system UO-31 renal. The note with it: 10 µM unless noted.
Experiment [13] has as its system TK-10 renal. Particulars: 10 µM unless noted.
Experiment [14] relates to ACHN renal. The note with it: 10 µM unless noted.
For experiment [15], the system named is CAKI-1 renal. Particulars: 10 µM unless noted.
The subject of experiment [16] is A498 renal. Particulars: 10 µM unless noted.
The test system of experiment [17] is CCRF-CEM leukemia. Particulars: 10 µM unless noted.
The subject of experiment [18] is MOLT-4 leukemia. Particulars: 10 µM unless noted.
The subject of experiment [19] is SNB-19 CNS. Particulars: 10 µM unless noted.
In experiment [20] the test system is SNB-75 CNS. The note with it: 10 µM.

On to `OCCCCCCNc1ncnc2cc(Cl)ccc12`, for which the growth in [1] was 101%; in experiment [2], 99%; in experiment [3], 96.8%; in [4], 80.7%; in experiment [5], 94.1%; in [6], 102%. For the same molecule, the growth was 88.1% in [7]; 116% in [8]; 100% in [9]; 105% in experiment [10]; 99.9% in [11]; 69.7% in experiment [12]. Moreover, the growth in experiment [13] was 94.1%; in experiment [14], 102%; in [15], 90.3%; in [16] it was 104%; in experiment [17], 78.2%; in [18], 84.5%.

With `O=[N+]([O-])c1cccc(-c2nc3sccn3c2-c2ccnc(NCCCNS(=O)(=O)c3ccc(C(F)(F)F)cc3)n2)c1`, the growth was 17.6% in [1]; 36.8% in experiment [2]; 69% in experiment [19]; 60.9% in experiment [3]; -45.5% (active) in experiment [5]; -13.2% (active) in experiment [6]. The growth in [7] was 17.6%; in [9], 25.3%; in experiment [10], 38.1%; in experiment [11] it was 35.4%; in experiment [12], 12.5%; in experiment [13], 73.6%. Moreover, the growth is 22.6% in [14]; 21.1% in [15]; 25% in experiment [16]; 14.5% in experiment [17]; 7.2% (active) in experiment [18].

With `COc1ccc(-c2[nH]nc(N)c2-c2cc(OC)c3c(c2)OCO3)cc1`, the growth in experiment [1] was 46%; in experiment [2], 26%; in [19], 68.8%; in [3], 54.7%; in [5], 54.2%; in [6] it was 37.2%. Besides, the growth in experiment [7] is 56.5%; in [8], 60%; in experiment [10], 72.9%; in experiment [11], 52%; in [12], 68.1%; in [14] it was 73.8%. The results for the growth in experiment [15], in experiment [16] and in experiment [18] were 53.4%, 43.2% and 25.7%, respectively.

With `O=C(Oc1ccccc1[N+](=O)[O-])C1CCCN1C(=O)OCc1ccccc1` (centres undefined), the growth in experiment [1] is 101%; in [20], 99%; in [19], 103%; in experiment [3], 96.8%; in experiment [4], 97.3%; in experiment [5], 101%. Besides, the growth in experiment [6] was 109%; in experiment [7], 84.2%; in experiment [8], 102%; in experiment [10] it was 96.7%; in [11], 98.7%; in experiment [12], 90.1%. The growth in experiment [14] was 105%; in experiment [15], 93.7%; in experiment [16], 95.5%; in experiment [17], 99.1%; in [18] it was 83.5%.

On to `COc1cc(C2C3=C(COC3=O)Nc3cc4c(cc32)CCC4)cc2c1OCO2` (centres undefined), for which the growth was 14.8% in experiment [1]; 46.3% in experiment [20]; 42.9% in experiment [19]; 27.5% in [3]; 20.4% in experiment [4]; -42.4% (active) in experiment [5]. Also, the growth was 43.7% in experiment [6]; 13.9% in experiment [7]; 59.1% in experiment [8]; 54.4% in experiment [9]; 45.4% in [10]; 30.9% in [11]. Besides, the growth was 53.5% in experiment [12]; 67.4% in [13]; 37.2% in experiment [15]; 25.6% in [16]; 10.3% in experiment [17]; 19.6% in experiment [18].

Regarding `COc1cc(Cn2cc3c(c2)-c2oncc2CC3)cc(OC)c1OC`, the growth in [1] is 16.3%; in experiment [20] it was 45.5%; in experiment [19], 34.9%; in [3] it was 17.2%; in [4], 38.4%; in [5], -36% (active). Besides, the growth in [6] was 41.9%; in experiment [7], 9.46% (active); in experiment [8], 59.9%; in experiment [9], 23.7%; in experiment [10], 40.6%; in experiment [11], 30.2%. The growth in experiment [12] was 27.5%; in experiment [15], 20.8%; in [16], -1.56% (active); in experiment [17], 17.3%; in [18], 17.6%.

On to `Nc1ncnc2c1c(-c1ccc(Oc3ccccc3)cc1)nn2C[C@@H]1SSC[C@@H]1O`, for which the growth is 64.6% in experiment [1]; 5.33% (active) in experiment [20]; 60.7% in experiment [19]; 37.5% in experiment [3]; 55.4% in [4]; -86.4% (active) in [5]. The growth in experiment [6] is -81.1% (active); in [7], -20.5% (active); in [8], 2.67% (active); in [9], -57.5% (active); in [10], 25.2%; in experiment [11] it was 37.1%. The growth in experiment [12] is 13.7%; in experiment [14] it was 23.6%; in experiment [16], 43.8%; in [17] it was -15% (active); in experiment [18] it was -38.1% (active).
